Screening results from PubChem BioAssay.
Shown are actives, neighbours in structure and some others; about 1.8% of the full set was active somewhere.
CtBP-E1A blk = inhibitors of CtBP/E1A interaction; AlphaScreen GST-E1A/His-CtBP binding, 1536-well; active compounds read low; activity change, % (no concentration beside the values); 340,000 compounds, 0.49% hits; AID 651724
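In 5 uL wells, 23 nL compound meets equimolar GST-E1A and His-CtBP (5X stock 125 nM each) for 2 h, 37 °C. Beads (5X, 50 ug/mL) then 1 h, 37 °C, dark.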
PI4K2A inh = blocks human PI4K2A kinase activity; Q9BTU6; purified PI4K2A, ADP-Glo luminescence, 1 h; active compounds read low; activity change, negative = inhibition, % at 76.9 µM; 420,000 compounds, 0.13% hits; in the data active means activity change below about -50%; inconclusive means mostly about -30% to -49%;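 further: -100% = wells without enzyme as full effect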
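PI4K2A activity was measured by ADP-Glo luminescence: enzyme (4 ug/mL stock) and phosphatidylinositol (1.2 mM stock) in Tris pH 7.5/MgCl2/EGTA/Triton X-100 buffer were reacted with ATP (300 microM stock) for one hour at ambient temperature.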
Six1-Eya2 blk = inhibitors of human Six1/Eya2 interaction | Q15475+O00167 | AlphaScreen GST-Six1/His-Eya2 binding, biochemical; active compounds read low | activity change, % (no concentration beside the values) | 360,000 compounds, 0.56% hits
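GST-Six1 + His-Eya2 (5X stock: 250/500 nM); Tris pH 8.0, 300 mM NaCl, 0.05% BSA, 0.02% Tween 20; GSH donor/Ni acceptor beads; 1 h 37 °C dark; AlphaScreen readout.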
pAkt inh = Akt phosphorylation inhibition; 360,000 compounds, 0.32% hits; activity change, % for hits at 50 µM; Neuro2A IGF-stimulated pAkt S473 HTRF, 20 min; active compounds read low; in the data active means activity change below about -80%; inconclusive means mostly about -51% to -80%
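Single-point screen (50 µM final compound) in Neuro2A cells stimulated 20 min with 6 nM IGF at 37 deg C. After lysis, Ser473-phosphorylated Akt read by HTRF (ex 330 nm, em 615/665 nm) as the 665/615 ratio.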
PI5P4K alpha inh = PI5P4K alpha (human) kinase inhibition. P48426. PI5P4Kalpha enzyme, ADP-Glo luminescence, 60 min; active compounds read low. max response, %. 330,000 compounds, 1.2% hits; active means max response of -50% or lower; inconclusive means between -30% and -50%; inactive means -30% or higher; further: value at the top dose of about 77 µM
Target sequence (P48426 whole entry, looked up): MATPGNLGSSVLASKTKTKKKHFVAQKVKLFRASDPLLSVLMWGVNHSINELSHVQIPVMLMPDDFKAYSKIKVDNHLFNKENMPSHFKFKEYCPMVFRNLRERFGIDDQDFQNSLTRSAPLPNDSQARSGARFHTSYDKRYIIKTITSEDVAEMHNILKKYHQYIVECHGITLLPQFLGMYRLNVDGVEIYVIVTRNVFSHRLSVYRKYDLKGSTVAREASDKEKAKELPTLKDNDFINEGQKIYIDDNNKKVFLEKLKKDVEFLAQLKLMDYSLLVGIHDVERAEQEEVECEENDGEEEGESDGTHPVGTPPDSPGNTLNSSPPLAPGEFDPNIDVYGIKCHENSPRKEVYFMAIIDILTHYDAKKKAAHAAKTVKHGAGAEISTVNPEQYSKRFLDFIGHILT
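ADP-Glo luminescence end-point read after a 60 min room-temperature kinase reaction of PI5P4Kalpha plus substrate, initiated with ATP at 5 microM final. Buffer: 0.038 M HEPES pH 7.4, EGTA, 0.1% CHAPS, 5% DMSO.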
* = called active by the depositor; i = inactive; u = inconclusive; x = not tested or not shown. Unless noted, no stated cut-off is given here; in the data, active means activity change below about -65%; inconclusive means mostly about -30% to -63%; inactive means weaker than that. Unless noted, on the % scale 0 is the no-effect control and ±100 the full control effect.

SMILES	CtBP-E1A blk	PI4K2A inh	Six1-Eya2 blk	pAkt inh	PI5P4K alpha inh
Cc1ccc(O)c(N=Nc2nccs2)c1	u	-5	-71*	i	0
O=C1C2CC=CCC2C(=O)N1Cc1ccccc1 (stereo unspecified)	-3	1	7	i	x
COCCN1C=C2C(=O)C(C)(OC(=O)CCC(=O)OC)C(=O)C(Br)=C2C=C1c1ccc(OC)cc1 (stereo unspecified)	-11	-21	-7	i	-23
COc1cnc(-c2ccccn2)nc1Sc1ccccc1Cl	u	-3	u	i	x
CCN(CC)S(=O)(=O)c1ccc(Cl)c(C(=O)Nc2nncs2)c1	-4	-12	7	-103%*	6
CCOC(=O)/C(=N/Nc1ccccc1)N1CCCc2ccccc21	-26	4	-8	i	1
Cc1c(O)ccc2c(CN3CCN(Cc4ccccc4)CC3)cc(=O)oc12	-11	-1	-12	i	0
CCOC(=O)c1ccc(N=c2ssnc2Cl)cc1	-3	7	0	i	-79*
COc1cccc(N2CCN(C(=O)c3cc4c(s3)CCCCC4)CC2)c1	x	4	-13	i	-8
COc1ccc(C(C)=NNc2ccc([N+](=O)[O-])cc2S(=O)(=O)Nc2ccccc2C(=O)O)c(OC)c1	0	-16	-6	i	u
Nc1ncnc2c1ncn2[C@H]1C[C@H](O)[C@@H](CO)O1	1	u	-2	i	4
Brc1c(-c2ccccc2)nc2n1Cc1ccccc1-2	u	-1	u	i	-4
CC(=O)OCC(=O)NCc1ccc2c(c1)OCO2	4	-3	2	x	5
CCc1ccc(S(=O)(=O)c2nnn3c2nc(N2CCCC(C)C2)c2cc(Cl)ccc23)cc1 (stereo unspecified)	x	-1	x	x	x
C/C=C/c1ccc(O)c(OC)c1	4	2	5	i	0
COc1ccccc1-c1nc(-c2ccc(C)nc2OC)no1	-7	-1	11	-109%*	3
Cc1ccn2c(-c3n[nH]c(=S)n3Cc3ccccc3)c(C)nc2c1	-3	5	6	i	-29
O=C1CC(C(=O)Nc2cccc3ccccc23)C2(CCCC2)O1 (stereo unspecified)	1	-3	0	i	x
COc1cc2c(cc1OC)-c1cc(NC3CCCCC3)nc(=O)n1CC2	-66*	0	-65*	x	-1
CCN(CC)CCOC(=O)c1ccc(N/C=C(/C#N)c2nc(-c3ccc4c(c3)OCO4)cs2)cc1	-5	0	-8	i	-53*
Cc1cc(/C=N/n2c(COc3ccccc3C)nc3ccccc3c2=O)c(O)c([N+](=O)[O-])c1	-73*	2	-68*	i	u
CNc1ncc(Cc2ccccc2)s1	2	3	-5	i	-1
COc1cc(SC)ccc1C(=O)OC(C)C(=O)Nc1ccc(NC(C)=O)cc1 (stereo unspecified)	-4	4	-4	i	1
Cc1c(C(=O)O)cnc2c([N+](=O)[O-])cnn12	0	-2	-4	i	-55*
O=C(O)c1ccccc1NS(=O)(=O)c1cccc(N=Nc2c(O)[nH]c(=S)[nH]c2=O)c1	u	-2	u	i	-74*
SMILES	CtBP-E1A blk	PI4K2A inh	Six1-Eya2 blk	pAkt inh	PI5P4K alpha inh
CCCCCCCCCCCCCCC(O)C[N+](C)(CCO)CCO (stereo unspecified)	6	0	13	i	-72*
COCCn1c(C)cc(C2=NNC(=Nc3ccccc3)SC2)c1C	32	-52*	14	i	u
COc1ccc(C)cc1NC(=O)CSc1nnc(COc2ccccc2)n1Cc1ccco1	-1	-1	-12	-98%*	0
Nc1ccc(-c2cnc[nH]2)cc1[N+](=O)[O-]	u	-51*	u	i	-9
Cc1ccc(NC(=O)c2ccc(Cl)c(N3C(=O)C=CC3=O)c2)cc1	-7	2	2	i	-68*
O=C1NC(=O)/C(=C/c2ccc(-c3cc(C(=O)O)ccc3Cl)o2)S1	x	-2	-8	i	-82*
CCCCn1c(-c2ccc(OC)cc2)nc2c(=O)n(C)c(=O)[nH]c21	x	3	-3	i	u
CSc1cccc(NC(=O)/C=C/c2ccco2)c1	-6	-30	-17	i	-58*
O=C(O)CCCCCN1C(=O)c2ccc(C(=O)O)cc2C1=O	10	0	5	i	x
COc1ccc(N2C(=O)C(Cl)=C(Oc3cccc(OC)c3)C2=O)cc1	1	-6	-22	i	-87*
Oc1ccc(C2=Nn3c(nnc3-c3ccco3)SC2)cc1O	-94*	-6	-89*	i	u
Cc1ccc(C(=O)n2nc(-c3ccco3)nc2NCc2cccs2)cc1	x	-2	x	x	x
COc1ccc(NC(=O)CSc2nnc(-c3ccc(C)cc3)o2)cc1	x	-2	x	x	x
CCOC(=O)c1c(C)[nH]c(C)c1C(=O)COc1ncnc2ccccc12	-8	-1	3	i	-55*
O=c1c2ccccc2nc(COc2ccccc2)n1/N=C/c1cc([N+](=O)[O-])ccc1O	-5	-6	-89*	i	-4
S=c1[nH]nc2ccc3ccccc3n12	4	-5	1	i	-61*
Cc1ccccc1Nc1nc(N)[nH]c(=O)c1N=O	-86*	-2	u	i	-27
O=C(CN1CCCCCC1)Nc1cc([N+](=O)[O-])ccc1Cl	5	-19	14	i	6
O=C(COC(=O)Cc1ccsc1)Nc1cccc(Cl)c1	3	0	10	i	7
Nc1cc(S(=O)(=O)O)cc2ccc(S(=O)(=O)O)cc12	4	-10	0	i	-3
C=CCn1c(SCC(=O)Nc2sc3c(c2C#N)CCC(C)C3)nc2cc(C(=O)O)ccc2c1=O (stereo unspecified)	-14	9	-18	i	-53*
O=C(OCC(=O)N1CCc2ccccc21)c1cncc(Br)c1	4	1	-1	i	-1
CC(=NNC(=S)N(Cc1ccccn1)Cc1ccccn1)c1cnccn1	-3	-15	-90*	i	-7
S=C(NN=C(c1ccccc1)c1ccccn1)N(Cc1ccccn1)Cc1ccccn1	4	-27	-94*	i	u
O=c1[nH]c(/C=C\c2cccc(F)c2)nc(O)c1[N+](=O)[O-]	5	-17	-15	i	-55*
COc1ccc(C(=O)Nc2nc(-c3ccccn3)cs2)cc1S(=O)(=O)N1CCOCC1	x	-2	-93*	i	u
O=c1c2ccc(F)cc2sn1-c1ccccc1	-2	-8	-10	i	-108*
O=C(CSc1ccc(-c2ccccn2)nn1)c1ccc(F)cc1	-14	1	-12	i	2
